Measured values: publication PMC11062922 (Nature Chemical Biology, 2023)
Where two headings read alike, the source gives them in different places.

What was measured:
Design in all cases: species or system human, MV4-11 + K-562 + COLO205 + SK-N-BE2 + OVCAR-8
[1] = system: CDK16; conditions: read-out: apparent Kd, n = 1
[2] = system: CDK17; conditions: read-out: apparent Kd, n = 1
[3] = system: CDK6; conditions: read-out: apparent Kd; compound concentrations:100 nM and 1000 nM (sheet 'Samples'); n = 1
[4] = system: CDK7; conditions: read-out: apparent Kd; compound concentrations:100 nM and 1000 nM (sheet 'Samples'); n = 1
[5] = system: CDK9; conditions: read-out: apparent Kd; compound concentrations:100 nM and 1000 nM (sheet 'Samples'); n = 1
[6] = system: CDKL5; conditions: read-out: apparent Kd; compound concentrations:100 nM and 1000 nM (sheet 'Samples'); n = 1
[7] = system: EPHB2; conditions: read-out: apparent Kd; compound concentrations:100 nM and 1000 nM (sheet 'Samples'); n = 1
[8] = system: ERCC2; conditions: read-out: apparent Kd; compound concentrations:100 nM and 1000 nM (sheet 'Samples'); n = 1
[9] = system: FER; conditions: read-out: apparent Kd; compound concentrations:100 nM and 1000 nM (sheet 'Samples'); n = 1
[10] = system: GSK3A; conditions: read-out: apparent Kd, n = 1
[11] = system: GSK3B; conditions: read-out: apparent Kd, n = 1
[12] = system: ICK; conditions: read-out: apparent Kd, n = 1
[13] = system: MAPK7; conditions: read-out: apparent Kd; compound concentrations:100 nM and 1000 nM (sheet 'Samples'); n = 1
[14] = system: NQO2; conditions: read-out: apparent Kd; compound concentrations:100 nM and 1000 nM (sheet 'Samples'); n = 1
[15] = system: PDGFRB; conditions: read-out: apparent Kd, n = 1
[16] = system: TNK1; conditions: read-out: apparent Kd; compound concentrations:100 nM and 1000 nM (sheet 'Samples'); n = 1
[17] = system: TNK2; conditions: read-out: apparent Kd; compound concentrations:100 nM and 1000 nM (sheet 'Samples'); n = 1
[18] = system: CDC7; conditions: read-out: apparent Kd, n = 1
[19] = system: CDK4; conditions: read-out: apparent Kd; compound concentrations: 100 nM and 1000 nM (sheet 'Samples'), CATDS: 0.32683838675566101; n = 1
[20] = system: MAP2K2; conditions: read-out: apparent Kd; compound concentrations: 100 nM and 1000 nM (sheet 'Samples'), CATDS: 0.35471612701675298; n = 1
[21] = system: PIK3CD; conditions: read-out: apparent Kd; compound concentrations:100 nM and 1000 nM (sheet 'Samples'); n = 1
[22] = system: TGFBR1; conditions: read-out: apparent Kd; compound concentrations:100 nM and 1000 nM (sheet 'Samples'); n = 1
[23] = system: CDC42; conditions: read-out: apparent Kd; compound concentrations: 100 nM and 1000 nM (sheet 'Samples'), CATDS: 0.203680819174512; n = 1
[24] = system: CLK1; conditions: read-out: apparent Kd; compound concentrations: 100 nM and 1000 nM (sheet 'Samples'), CATDS: 0.14144162064954499; n = 1
[25] = system: CLK4; conditions: read-out: apparent Kd; compound concentrations: 100 nM and 1000 nM (sheet 'Samples'), CATDS: 0.121885472090614; n = 1
[26] = system: DYRK1A; conditions: read-out: apparent Kd; compound concentrations: 100 nM and 1000 nM (sheet 'Samples'), CATDS: 6.0885213450921502E-2; n = 1
[27] = system: PRKCA; conditions: read-out: apparent Kd; compound concentrations: 100 nM and 1000 nM (sheet 'Samples'), CATDS: 6.1825082982023397E-2; n = 1
[28] = system: PRKCB; conditions: read-out: apparent Kd; compound concentrations: 100 nM and 1000 nM (sheet 'Samples'), CATDS: 5.6210904808559101E-2; n = 1
[29] = system: PRKCD; conditions: read-out: apparent Kd; compound concentrations: 100 nM and 1000 nM (sheet 'Samples'), CATDS: 6.6135854236704303E-2; n = 1
[30] = system: SLK; conditions: read-out: apparent Kd; compound concentrations: 100 nM and 1000 nM (sheet 'Samples'), CATDS: 5.3656939950023998E-2; n = 1
[31] = compound concentrations:100 nM and 1000 nM (sheet 'Samples')

CN1CCC(C(=O)Nc2n[nH]c3nc(-c4ccc(O)cc4)c(Br)cc23)CC1.O=C(O)/C=C\C(=O)O [SB-732881-H]
potency estimated from few doses [1, 31]: 531 nM
potency estimated from few doses [2, 31]: 459 nM
potency estimated from few doses [3]: 786 nM
potency estimated from few doses [4]: 732 nM
potency estimated from few doses [5]: 234 nM
potency estimated from few doses [6]: 21 nM
potency estimated from few doses [7]: 1100 nM
potency estimated from few doses [8]: 985 nM
potency estimated from few doses [9]: 1270 nM
potency estimated from few doses [10, 31]: 2.51 nM
potency estimated from few doses [11, 31]: 8.66 nM
potency estimated from few doses [12, 31]: 1160 nM
potency estimated from few doses [13]: 1760 nM
potency estimated from few doses [14]: 1590 nM
potency estimated from few doses [15, 31]: 1730 nM
potency estimated from few doses [16]: 744 nM
potency estimated from few doses [17]: 964 nM

NS(=O)(=O)c1cccc(-c2ccc3ncc(N4CCOCC4)nc3c2)c1 [GSK1535721A]
potency estimated from few doses ([18]; compound concentrations: 100 nM and 1000 nM (sheet 'Samples'), CATDS: 1): 1940 nM

COc1cc2ncn(-c3cc(OCc4ccccc4C(F)(F)F)c(C(=O)N(C)C)s3)c2cc1OC [GSK1030062A]
potency estimated from few doses [19]: 2020 nM
potency estimated from few doses [20]: 1720 nM
potency estimated from few doses ([15]; compound concentrations: 100 nM and 1000 nM (sheet 'Samples'), CATDS: 0.32038670462926999): 2110 nM

c1ccc(-c2cc(-c3c[nH]nc3-c3ccccn3)ccn2)cc1 [GW576604X]
potency estimated from few doses [18, 31]: 1870 nM
potency estimated from few doses [21]: 128 nM
potency estimated from few doses [22]: 629 nM

Cn1cc(C2=C(c3cccc(N)c3)C(=O)NC2=O)c2ccccc21 [RO0317471-000]
potency estimated from few doses [23]: 1200 nM
potency estimated from few doses ([10]; compound concentrations: 100 nM and 1000 nM (sheet 'Samples'), CATDS: 0.53179335167556496): 23.5 nM
potency estimated from few doses ([11]; compound concentrations: 100 nM and 1000 nM (sheet 'Samples'), CATDS: 0.45250345973029299): 32.2 nM

Cl.Cn1cc(C2=C(c3cccc(NCC(O)CO)c3)C(=O)NC2=O)c2cc(Cl)ccc21 (stereo not drawn) [RO3303724-001]
potency estimated from few doses ([1]; compound concentrations: 100 nM and 1000 nM (sheet 'Samples'), CATDS: 8.3420011221061796E-2): 435 nM
potency estimated from few doses ([2]; compound concentrations: 100 nM and 1000 nM (sheet 'Samples'), CATDS: 6.9472696820348595E-2): 789 nM
potency estimated from few doses [24]: 89.4 nM
potency estimated from few doses [25]: 140 nM
potency estimated from few doses [26]: 1290 nM
potency estimated from few doses ([10]; compound concentrations: 100 nM and 1000 nM (sheet 'Samples'), CATDS: 0.52335848110550598): 1.59 nM
potency estimated from few doses ([11]; compound concentrations: 100 nM and 1000 nM (sheet 'Samples'), CATDS: 0.436012050591219): 2.26 nM
potency estimated from few doses ([12]; compound concentrations: 100 nM and 1000 nM (sheet 'Samples'), CATDS: 7.1463639855973302E-2): 716 nM
potency estimated from few doses [27]: 1210 nM
potency estimated from few doses [28]: 1830 nM
potency estimated from few doses [29]: 939 nM
potency estimated from few doses [30]: 2310 nM
